The text below walks through data of PubChem BioAssay.

Inconclusive results are not listed. Active and inactive are the calls of the source. Unless noted, no rule for the calls is given here. Peptide text beside a SMILES is read from it.

The nature of experiment [1]: rapamycin-like changes in RPL19A-GFP expression – cell-based, S. cerevisiae, multiplex flow cytometry, primary screen (AID 1862; in the data active = percent of DMSO control GFP below about 86%;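 also: lower values mimic rapamycin by blocking the RPL19A rise seen in DMSO cells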). As to conditions: S. cerevisiae RPL19A-GFP strain, flow cytometry fluorescence, 3 h; at 10 µM; stronger effect = lower value.
Experiment [2] in a line: TOR pathway GLN3 branch reporter MEP2-GFP changes – S. cerevisiae, multiplex flow cytometry, primary screen (AID 1867;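 active = GFP response, as percent of the DMSO control, above the screen-wide mean plus 3 SD, about 139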;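 also: median GFP channel fluorescence of barcode-gated MEP2-GFP cells measured by flow cytometry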). As to conditions: S. cerevisiae MEP2-GFP strain, 3 h, at 10 µM, stronger effect = higher value.
Experiment [3] can be described thus: TOR pathway RTG branch CIT2 reporter changes – S. cerevisiae, GFP fusion, multiplex flow cytometry, primary screen (AID 1870;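 active = percent response above a set limit, the screen-wide mean plus 3 SD, cut at about 130% in these data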;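 also: barcoded CIT2-GFP strain pooled with four other GFP strains with rapamycin as positive control; median GFP fluorescence per well over plate mean of DMSO wells so 100% = DMSO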). As to conditions: S. cerevisiae CIT2-GFP expression, 3 h, at 10 µM, stronger effect = higher value.
Experiment [4] can be described thus: TOR pathway LAP4-GFP level changes – S. cerevisiae, multiplex flow cytometry, primary screen (AID 1873;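 active = GFP signal, as percent of the solvent control, above the screen mean plus 3 SD, about 149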). The conditions noted are these: S. cerevisiae LAP4-GFP expression, 3 h, at 10 µM, stronger effect = higher value.
The nature of experiment [5]: reduced mouse 2C T cell binding to pMHC/ICAM-1 vesicles – MLPCN validation set, flow cytometry, LFA-1/ICAM-1 modulator project, pilot screen (AID 2523;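 active = response below a set limit, under 55% cells CD8-positive and vesicle-bound, and CD8 cells' 90th-percentile brightness under 279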;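 as to vesicle binding response: mean PE anti-B7-1 fluorescence of CD8+ cells relative to row control; 100% = QL9-loaded vesicles with DMSO vehicle in the same plate row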). As to conditions: 2C mouse CD8+ T cells, at 7 µM, stronger effect = lower value; double positive events: measured here: CD8+/vesicle+ event percentage. In general terms: Flow cytometry measures light scatter and fluorescence of single cells or particles in a stream.

Experiment [6] concerns the target Integrin beta-1 (Homo sapiens) + Integrin alpha-4 (Homo sapiens) (UniProt P13612+P05556). Nature of the experiment: alpha4beta1 integrin LIBS antibody binding reduction – U937 cells, HUTS-21 mAb, flow cytometry, validation set, VLA-4 allosteric modulator project, pilot screen (AID 2674;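 active = inhibition above 50%, about 3 SD of the validation set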;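 also: antibody binding induced by the VLA-4 ligand LDV present at three times its Kd; 0% = LDV ligand with antibody and no compound and 100% = antibody without LDV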). The conditions noted are these: HUTS-21 LIBS mAb binding, at 6.7 µM, stronger effect = higher value.

Experiment [7] is described as follows: calorie-restriction mimetic ROS inhibitors, yeast – validation compound set, pilot screen (AID 2706;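 active = superoxide response below 65% of plate, a cut near 3 SD across the whole screen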;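 also: yeast exposed to compound for one week at 30 degrees C before staining; 100% = mean of all compound wells on the same plate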). As to conditions: S. cerevisiae aging, superoxide DHE fluorescence; at 10 µM; stronger effect = lower value.
In experiment [8] the target is Beta-adrenergic receptor kinase 1 (Homo sapiens) (UniProt P25098). Nature of the experiment: GRK2 binders displacing RNA aptamer, biochemical, validation, human GRK2, bead flow cytometry (AID 488806;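 active = aptamer binding inhibition above 30%, about 3 SD of noise from non-fluorescent compounds; inactive = inhibition at or below 30%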). The conditions noted are these: bead-bound GRK2, FAM-aptamer displacement, at 10 µM, stronger effect = higher value.
A short description of experiment [9]: cytosolic pH regulators acting via V-ATPase – S. cerevisiae, pHLuorin, HTS validation (AID 504600; in the data active = response above about 15%;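 also: plate controls were DMSO for no effect and reference compound for full effect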). The conditions noted are these: V-ATPase proton transport, at 10 µM, stronger effect = higher value.
Experiment [10] deals with anti-desmoglein-3 scFv antibody binding to human DSG3. Nature of the experiment: blockers of pathogenic pemphigus antibody–desmoglein-3 binding – biochemical, validation compound set, bead-based, flow cytometry, pilot screen (AID 588368;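 active = binding below the plate cutoff, the plate median minus 3 SD, with a reading above zero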;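 also: signal is the median channel fluorescence of bead-bound GFP antibody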). As to conditions: Protein G beads, DSG3-Fc, scFv-GFP binding, at 10 µM, stronger effect = lower value.
In experiment [11] the test system is Botulinum neurotoxin type F light chain protease (Clostridium botulinum). Nature of the experiment: Clostridium botulinum type F light chain protease inhibitors, microsphere substrate cleavage, validation (AID 588459). As to conditions: multiplex microsphere protease substrate cleavage assay, flow cytometry; at 10 µM; stronger effect = higher value.
The target in experiment [12] is Botulinum neurotoxin type A (Clostridium botulinum) (UniProt P0DPI0). Description: BoNT/A light chain protease inhibitors, biochemical, multiplex microsphere flow cytometry, validation set (AID 588460). The conditions noted are these: at 10 µM, stronger effect = higher value.
Experiment [13] addresses Lethal factor (Bacillus anthracis) (UniProt P15917). Nature of the experiment: Bacillus anthracis lethal factor inhibition, microsphere flow cytometry protease assay, validation at 10 µM (AID 588461). The conditions noted are these: multiplex microsphere protease cleavage assay, stronger effect = higher value.
A short description of experiment [14]: Nile Red efflux blockade in pump-expressing yeast – validation compound set, multiplex, phenotypic, pilot screen (AID 588506;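 active = efflux inhibition above 0.42, the validation set average plus 4 SD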;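 also: Nile Red retained in cells so higher fluorescence means more efflux inhibition; 0 = negative control wells and 1 = enniatin B 25 µM full block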). As to conditions: S. cerevisiae pump-expressing triplex, Nile Red efflux flow cytometry; at 10 µM; stronger effect = higher value.
The target of experiment [15] is ATP-binding cassette sub-family B member 6 (Homo sapiens) (UniProt Q9NP58). Description: blockers of ABCB6-driven porphyrin uptake – K562-ABCB6 cells, flow cytometry, validation set, pilot screen (AID 588550;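 active = inhibition above the screen-wide mean plus 3 SD, about 51%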;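 also: 0% = DMSO wells and 100% = benzethonium chloride 70 µM positive control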). As to conditions: K562-ABCB6 porphyrin accumulation, 1 h, at 10 µM, stronger effect = higher value.
Experiment [16] in a line: AML differentiation inducers, ER-HoxA9 marrow cells – cell-based, GFP/MAC1 double positive, flow cytometry, validation set, primary screen (AID 588685;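 active = differentiation response of at least 50%, scaled between solvent and reference control, from cells with both markers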;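 also: compound exposure lasts four days before antibody staining and flow analysis; 0% = DMSO wells and 100% = 5 µM fulvestrant positive control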). The conditions noted are these: stronger effect = higher value.
Experiment [17] deals with AP-2 complex subunit beta (Homo sapiens) (UniProt P63010). Nature of the experiment: beta-arrestin/AP2 interaction blockers – biochemical, validation set, GST-AP2 beads, flow cytometry, pilot screen (AID 504541;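 active = inhibition above 54%, about 3 SD of non-fluorescent compounds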;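 also: AP2 carries R879A mutation and is captured from E. coli lysate; bead-bound FITC arrestin peptide fluorescence measuring arrestin peptide binding to AP2; 0% = DMSO wells and 100% = excess unlabeled arrestin peptide control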). As to conditions: FITC arrestin peptide, at 10 µM, stronger effect = higher value.
Chain of AP-2 complex subunit beta (Homo sapiens) (P63010 whole entry, looked up, one chain of several): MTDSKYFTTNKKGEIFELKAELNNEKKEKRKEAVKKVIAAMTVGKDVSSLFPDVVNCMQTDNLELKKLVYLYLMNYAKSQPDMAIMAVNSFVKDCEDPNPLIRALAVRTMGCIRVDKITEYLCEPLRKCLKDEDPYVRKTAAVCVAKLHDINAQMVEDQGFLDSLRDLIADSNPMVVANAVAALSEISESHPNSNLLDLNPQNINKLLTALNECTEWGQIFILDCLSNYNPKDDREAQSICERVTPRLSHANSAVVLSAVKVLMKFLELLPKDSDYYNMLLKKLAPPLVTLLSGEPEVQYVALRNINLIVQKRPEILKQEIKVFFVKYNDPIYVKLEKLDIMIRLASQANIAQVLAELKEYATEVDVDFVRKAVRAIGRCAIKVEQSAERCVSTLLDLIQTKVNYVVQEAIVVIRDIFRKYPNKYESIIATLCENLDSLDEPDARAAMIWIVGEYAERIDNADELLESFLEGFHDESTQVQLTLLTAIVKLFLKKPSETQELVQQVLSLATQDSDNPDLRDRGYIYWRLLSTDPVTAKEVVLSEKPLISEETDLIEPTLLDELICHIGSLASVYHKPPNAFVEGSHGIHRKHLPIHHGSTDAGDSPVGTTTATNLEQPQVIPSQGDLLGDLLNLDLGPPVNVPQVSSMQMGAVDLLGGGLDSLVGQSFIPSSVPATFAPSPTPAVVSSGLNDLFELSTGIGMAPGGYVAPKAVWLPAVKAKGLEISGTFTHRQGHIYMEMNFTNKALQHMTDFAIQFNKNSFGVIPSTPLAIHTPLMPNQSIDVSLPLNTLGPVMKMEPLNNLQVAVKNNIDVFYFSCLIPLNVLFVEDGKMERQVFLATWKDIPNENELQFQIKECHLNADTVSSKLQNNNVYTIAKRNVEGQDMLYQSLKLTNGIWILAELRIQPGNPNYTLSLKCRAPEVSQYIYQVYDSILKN

Chain of Lethal factor (Bacillus anthracis) (P15917 whole entry, looked up): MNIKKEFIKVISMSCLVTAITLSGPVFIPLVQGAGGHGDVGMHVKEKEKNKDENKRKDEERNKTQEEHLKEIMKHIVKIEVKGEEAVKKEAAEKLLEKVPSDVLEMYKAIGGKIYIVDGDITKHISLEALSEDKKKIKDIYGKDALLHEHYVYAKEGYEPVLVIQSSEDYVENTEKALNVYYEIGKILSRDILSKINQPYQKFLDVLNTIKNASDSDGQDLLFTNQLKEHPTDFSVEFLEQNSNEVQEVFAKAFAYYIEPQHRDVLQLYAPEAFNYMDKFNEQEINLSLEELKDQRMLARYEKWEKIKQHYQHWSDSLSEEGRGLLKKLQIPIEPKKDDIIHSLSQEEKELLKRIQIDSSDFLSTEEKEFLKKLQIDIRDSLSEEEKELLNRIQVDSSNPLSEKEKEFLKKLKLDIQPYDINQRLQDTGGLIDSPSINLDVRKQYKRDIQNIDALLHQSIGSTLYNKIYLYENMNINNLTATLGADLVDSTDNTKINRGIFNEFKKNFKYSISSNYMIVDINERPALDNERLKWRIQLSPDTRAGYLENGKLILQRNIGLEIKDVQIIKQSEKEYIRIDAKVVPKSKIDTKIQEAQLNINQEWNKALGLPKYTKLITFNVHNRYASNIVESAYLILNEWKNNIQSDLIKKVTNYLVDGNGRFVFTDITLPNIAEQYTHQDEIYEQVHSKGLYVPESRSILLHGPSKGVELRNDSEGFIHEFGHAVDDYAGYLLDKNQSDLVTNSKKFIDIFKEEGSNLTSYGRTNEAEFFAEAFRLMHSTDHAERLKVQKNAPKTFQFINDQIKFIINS
Chain of Botulinum neurotoxin type A (Clostridium botulinum) (P0DPI0 whole entry, looked up): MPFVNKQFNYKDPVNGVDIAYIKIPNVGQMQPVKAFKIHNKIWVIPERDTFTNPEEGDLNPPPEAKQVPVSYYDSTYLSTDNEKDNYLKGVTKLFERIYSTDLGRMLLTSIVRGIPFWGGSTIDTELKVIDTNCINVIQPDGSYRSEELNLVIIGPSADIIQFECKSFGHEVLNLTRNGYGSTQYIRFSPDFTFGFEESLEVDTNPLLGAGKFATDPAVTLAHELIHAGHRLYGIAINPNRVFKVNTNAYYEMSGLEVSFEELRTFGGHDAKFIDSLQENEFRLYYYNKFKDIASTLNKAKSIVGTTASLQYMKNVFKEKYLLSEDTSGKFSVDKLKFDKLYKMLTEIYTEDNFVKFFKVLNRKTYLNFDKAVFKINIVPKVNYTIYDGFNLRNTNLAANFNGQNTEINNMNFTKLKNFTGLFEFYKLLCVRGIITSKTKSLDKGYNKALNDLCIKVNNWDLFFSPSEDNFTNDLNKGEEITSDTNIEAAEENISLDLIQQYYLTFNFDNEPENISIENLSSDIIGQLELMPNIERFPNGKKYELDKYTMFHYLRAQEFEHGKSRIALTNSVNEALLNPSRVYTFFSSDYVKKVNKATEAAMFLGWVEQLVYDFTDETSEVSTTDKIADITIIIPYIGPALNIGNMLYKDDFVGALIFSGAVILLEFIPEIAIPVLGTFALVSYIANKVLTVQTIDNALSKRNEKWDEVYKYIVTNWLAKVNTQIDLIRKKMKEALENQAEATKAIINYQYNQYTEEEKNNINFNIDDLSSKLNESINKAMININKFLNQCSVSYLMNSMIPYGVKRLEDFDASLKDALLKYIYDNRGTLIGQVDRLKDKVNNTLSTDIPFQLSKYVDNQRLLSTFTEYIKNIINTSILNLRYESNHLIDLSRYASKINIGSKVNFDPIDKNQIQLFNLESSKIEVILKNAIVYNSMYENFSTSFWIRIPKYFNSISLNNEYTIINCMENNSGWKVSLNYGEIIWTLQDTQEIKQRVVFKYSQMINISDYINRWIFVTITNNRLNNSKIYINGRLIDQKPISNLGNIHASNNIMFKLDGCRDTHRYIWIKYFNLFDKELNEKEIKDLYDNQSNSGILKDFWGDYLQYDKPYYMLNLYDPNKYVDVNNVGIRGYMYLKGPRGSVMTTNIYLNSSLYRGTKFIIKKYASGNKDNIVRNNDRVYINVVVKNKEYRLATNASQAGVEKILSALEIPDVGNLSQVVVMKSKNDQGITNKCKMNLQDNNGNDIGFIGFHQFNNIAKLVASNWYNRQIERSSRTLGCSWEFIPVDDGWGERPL
Chain of Beta-adrenergic receptor kinase 1 (Homo sapiens) (P25098 whole entry, looked up): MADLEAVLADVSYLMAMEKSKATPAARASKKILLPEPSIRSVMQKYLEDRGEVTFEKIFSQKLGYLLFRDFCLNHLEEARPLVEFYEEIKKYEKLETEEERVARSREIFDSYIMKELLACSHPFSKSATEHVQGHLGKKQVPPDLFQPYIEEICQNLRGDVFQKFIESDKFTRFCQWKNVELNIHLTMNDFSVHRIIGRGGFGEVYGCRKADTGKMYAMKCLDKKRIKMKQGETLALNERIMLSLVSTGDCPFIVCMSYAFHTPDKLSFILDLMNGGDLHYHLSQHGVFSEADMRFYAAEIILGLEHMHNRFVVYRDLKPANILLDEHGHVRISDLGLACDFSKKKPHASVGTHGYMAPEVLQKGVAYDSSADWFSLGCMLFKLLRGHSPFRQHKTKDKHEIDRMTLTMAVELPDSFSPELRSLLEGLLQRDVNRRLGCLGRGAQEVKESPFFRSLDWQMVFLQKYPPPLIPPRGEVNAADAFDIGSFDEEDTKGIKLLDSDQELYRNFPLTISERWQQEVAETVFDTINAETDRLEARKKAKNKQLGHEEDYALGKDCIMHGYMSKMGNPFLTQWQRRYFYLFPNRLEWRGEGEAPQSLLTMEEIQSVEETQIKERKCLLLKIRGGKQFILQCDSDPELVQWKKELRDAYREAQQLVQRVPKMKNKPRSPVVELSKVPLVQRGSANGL
Chain of ATP-binding cassette sub-family B member 6 (Homo sapiens) (Q9NP58 whole entry, looked up): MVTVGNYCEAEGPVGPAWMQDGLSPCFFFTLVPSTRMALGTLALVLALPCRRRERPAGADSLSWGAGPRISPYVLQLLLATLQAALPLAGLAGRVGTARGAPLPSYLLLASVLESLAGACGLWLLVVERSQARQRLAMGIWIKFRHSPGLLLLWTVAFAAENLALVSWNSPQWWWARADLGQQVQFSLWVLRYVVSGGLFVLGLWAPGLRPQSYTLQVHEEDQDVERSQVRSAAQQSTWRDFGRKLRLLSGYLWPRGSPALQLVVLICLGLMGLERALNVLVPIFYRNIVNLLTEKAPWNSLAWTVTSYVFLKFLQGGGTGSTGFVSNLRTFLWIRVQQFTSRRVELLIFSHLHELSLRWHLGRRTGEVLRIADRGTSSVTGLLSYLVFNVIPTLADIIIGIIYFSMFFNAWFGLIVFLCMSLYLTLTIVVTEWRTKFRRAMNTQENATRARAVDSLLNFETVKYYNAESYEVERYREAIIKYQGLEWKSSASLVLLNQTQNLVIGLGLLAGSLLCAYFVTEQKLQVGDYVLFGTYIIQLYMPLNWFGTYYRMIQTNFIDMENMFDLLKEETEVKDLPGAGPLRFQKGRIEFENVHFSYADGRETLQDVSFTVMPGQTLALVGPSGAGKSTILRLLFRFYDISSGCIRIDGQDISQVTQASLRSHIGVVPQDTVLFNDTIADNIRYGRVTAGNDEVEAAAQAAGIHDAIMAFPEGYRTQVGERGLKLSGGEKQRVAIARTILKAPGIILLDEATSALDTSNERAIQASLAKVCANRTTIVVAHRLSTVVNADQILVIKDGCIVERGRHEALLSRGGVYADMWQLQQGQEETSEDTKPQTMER

One may read the inhibition as the change of the read-out against control, counted positive when it falls. Consider `NCCc1c[nH]c2ccc(F)cc12`, for which the percent of DMSO control GFP in [1] is 98.2% (inactive). The GFP response vs DMSO is 103% (inactive) in experiment [2] and 106% (inactive) in [4]. Moreover, the percent response of DMSO control in experiment [3] is 107% (inactive). Also, the double positive events in experiment [5] is 59.2%. The vesicle binding response in experiment [5] is 77.4% (inactive). In addition, the inhibition in experiment [6] is 18.3% (inactive); in experiment [11] it was -3.3% (inactive); in experiment [12], -0.7% (inactive); in [13], -4.9% (inactive); in experiment [15], 2% (inactive). In [7], the superoxide response (% of plate) is 93.9% (inactive). The aptamer binding inhibition in [8] was -1% (inactive). The response in experiment [9] is 6.8% (inactive). Moreover, the binding (% of control) in [10] was 104% (inactive). The efflux inhibition (fraction of control) in experiment [14] was -0.44 (inactive). Further, the differentiation response in experiment [16] is 5.73% (inactive).
Consider `CC(C)C[C@H](NC(=O)[C@@H]1CCCN1C(=O)[C@@H](N)Cc1ccc(O)cc1)C(=O)NCC(N)=O` (H-YPLG-NH2), for which the percent of DMSO control GFP in [1] is 108% (inactive). Moreover, the GFP response vs DMSO is 101% (inactive) in [2] and 89.3% (inactive) in experiment [4]. In addition, the percent response of DMSO control in experiment [3] is 110% (inactive). The compound also gave a double positive events in experiment [5] of 63.1%. The vesicle binding response in experiment [5] is 186% (inactive). Moreover, the inhibition in [6] was 0.69% (inactive); in experiment [17], 2.65% (inactive); in [11], -4.4% (inactive); in [12], -0.2% (inactive); in [13], 1% (inactive); in experiment [15], 7% (inactive). Also, the superoxide response (% of plate) in experiment [7] is 95.5% (inactive). Besides, the aptamer binding inhibition in experiment [8] is 1% (inactive). In [9], the response is -0.2% (inactive). Moreover, the binding (% of control) in [10] is 101% (inactive). In [14], the efflux inhibition (fraction of control) was -0.09 (inactive). For the same compound, the differentiation response in [16] is -9.89% (inactive).
Turning to `C[C@@H]1O[C@@H](O[C@H]2C[C@@H](O)[C@]3(CO)[C@H]4[C@H](O)C[C@]5(C)[C@@H](C6=CC(=O)OC6)CC[C@]5(O)[C@@H]4CC[C@]3(O)C2)[C@H](O)[C@H](O)[C@H]1O`, the percent of DMSO control GFP in [1] was 108% (inactive). In addition, the GFP response vs DMSO in experiment [2] was 104% (inactive); in experiment [4], 107% (inactive). For the same compound, the percent response of DMSO control in experiment [3] is 102% (inactive). In experiment [5], this compound registered a double positive events of 69%. Also, the vesicle binding response in [5] is 183% (inactive). The inhibition is 1.44% (inactive) in experiment [6]; -1.72% (inactive) in experiment [17]; 0.6% (inactive) in [11]; -0.5% (inactive) in experiment [12]; 0.4% (inactive) in experiment [13]; 4% (inactive) in experiment [15]. Besides, in experiment [7], the superoxide response (% of plate) was 103% (inactive). The aptamer binding inhibition in experiment [8] was 7% (inactive). The response in [9] is 0.97% (inactive). In addition, in [10], the binding (% of control) was 101% (inactive). In addition, the differentiation response in [16] is 1.91% (inactive).
For `O=C(CCCN1CCC2(CC1)C(=O)NCN2c1ccccc1)c1ccc(F)cc1`, the percent of DMSO control GFP in experiment [1] is 98.9% (inactive). The GFP response vs DMSO in [2] was 95.7% (inactive); in experiment [4] it was 110% (inactive). In addition, the percent response of DMSO control in experiment [3] is 102% (inactive). Further, the double positive events in experiment [5] is 62.6%. Also, the vesicle binding response in experiment [5] is 187% (inactive). The inhibition is 8.25% (inactive) in experiment [6], -9.7% (inactive) in experiment [17], 0.5% (inactive) in experiment [13] and -1% (inactive) in [15]. Besides, the superoxide response (% of plate) in experiment [7] is 85.3% (inactive). The aptamer binding inhibition in experiment [8] is -1% (inactive). Moreover, the response in experiment [9] was 1.45% (inactive). The binding (% of control) in [10] is 103% (inactive). Besides, the efflux inhibition (fraction of control) in experiment [14] was 0.12 (inactive). In experiment [16], the differentiation response is 3.88% (inactive).
`COc1ccc(Cc2nccc3cc(OC)c(OC)cc23)cc1OC`: in experiment [1], the percent of DMSO control GFP is 101% (inactive). Also, the GFP response vs DMSO in [2] was 96.7% (inactive); in experiment [4], 98.7% (inactive). In addition, the percent response of DMSO control in experiment [3] is 94.9% (inactive). In [5], this compound yielded a double positive events of 59.9%. In addition, the vesicle binding response in experiment [5] is 146% (inactive). Besides, the superoxide response (% of plate) in [7] was 96% (inactive). In addition, the aptamer binding inhibition in [8] was 4% (inactive). The inhibition in experiment [17] is -1.6% (inactive); in [11], 1.7% (inactive); in experiment [12] it was 0.2% (inactive); in experiment [13], 3.7% (inactive); in experiment [15], 4% (inactive). Further, in experiment [9], the response is -0.83% (inactive). In addition, in experiment [10], the binding (% of control) is 108% (inactive). The efflux inhibition (fraction of control) in experiment [14] is 0.49 (active). Further, in experiment [16], the differentiation response is 6.49% (inactive).
